Shown is part of a subset that was picked to be rich in hits.
Algae TAG accum: inducers of triacylglycerol accumulation in Chlamydomonas reinhardtii algae | AID 1159537 | Chlamydomonas reinhardtii TAG, Nile Red fluorescence, 72 h | hit rate 0.84% among 44,000 | calls only at 10 µM (by protocol); call rule not given here;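 note: hits raise Nile Red signal meaning more stored TAG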
Starred values were filed as active, the others as inactive; i = inactive; + = active, no number.

SMILES	Algae TAG accum
COc1cc(-c2ccc(NC(=O)c3ccco3)c(OC)c2)ccc1NC(=O)c1ccco1	+
c1ccc2c(c1)CCN(Cc1ccc3c(c1)OCO3)C2	+
COc1ccc(CCNC(=O)c2ccccc2F)cc1OC	i
CC(NC(=O)CSc1ncc(-c2ccccc2)[nH]1)c1ccccc1 (stereo unspecified)	i
CN(C)C(=O)CSc1nnc(-c2ccc(Cl)cc2Cl)n1N	i
CCC(C)c1ccccc1OCCOCCN1CCCC1 (stereo unspecified)	i
CCN(Cc1ccccc1)C(=O)C1CCN(Cc2ccccc2F)CC1	+
Cn1cccc1CN1CCN(Cc2ccco2)CC1	i
C=CC1OCC2(CO)C(C)C=C(C)C1C2C (stereo unspecified)	i
Cc1ccc(OCCN2CCOCC2)c(Br)c1	i
O=C(O)C1CCN(C(=O)c2ccc(F)cc2)CC1	+
CC(=O)N1CCN(c2ccc(NC(=O)c3cccc([N+](=O)[O-])c3C)cc2)CC1	i
O=C(Nc1ccc2oc(-c3cccnc3)nc2c1)c1ccncc1	i
Cc1cc(=O)[nH]c(N2CCOCC2)n1	i
NC(=O)C1CCN(C2CC(=O)N(c3ccc(F)cc3)C2=O)CC1 (stereo unspecified)	i
COc1ccc2nc(Nc3nc(C)cc(C)n3)nc(C)c2c1	i
Cc1cc(N)c(-n2c(C)c3c(C)nnc(C)c3c2C)cc1C	i
Cc1cccc(-c2cc(NC(=O)c3ccccc3[N+](=O)[O-])n[nH]2)c1	i
Cc1cc(OCc2nc(-c3cccnc3)no2)cc(C)c1Br	i
CCc1ccc(NC(=O)C(=O)NCC2CCN(C(=O)c3ccc(Br)cc3)CC2)cc1	i
CCN(CC)C(=O)C1CCCN(Cc2ccc(Cl)cc2)C1 (stereo unspecified)	i
OC(COc1ccccc1Br)CN1CCCCC1 (stereo unspecified)	+
COc1ccccc1CNC(=O)c1ccc(I)cc1	i
COc1cc(OC)cc(C(=O)Nc2ccccc2-c2ccccc2)c1	i
Cc1ccc(S(=O)(=O)NCCCN2CCOCC2)cc1	i
SMILES	Algae TAG accum
C=CCc1cc(C)ccc1OCCCCN1CCCC1	i
CC(C(=O)NCc1ccc(Cl)cc1)N(c1ccccc1)S(C)(=O)=O (stereo unspecified)	+
C=CCNC(=O)c1cc(I)ccc1NC(=O)c1ccc(F)cc1	i
CN1CCC(N(C)Cc2cccs2)CC1	i
Cc1nnc(NC(=O)c2cc(S(=O)(=O)N3CCOCC3)ccc2Cl)s1	i
CC12CCCCC1=NC(c1ccc([N+](=O)[O-])cc1)=[N+]2[O-] (stereo unspecified)	i
COc1ccc(-c2nc3cc(NC(=O)c4ccccc4)ccc3o2)cc1	i
COc1cc(-c2nnc(SCc3ccc(Cl)cc3Cl)o2)cc(OC)c1OC	i
COc1ccc(C2=NN(C(=O)CCC(=O)O)C(c3ccccc3Cl)C2)cc1OC (stereo unspecified)	i
C=CCNC(=O)CN(c1cc(C)ccc1C)S(C)(=O)=O	i
c1cc2c(cc1CN1CCCCC1)OCO2	i
Cc1noc(C)c1Cc1c(C)noc1C	i
C=CCc1cc(OC)ccc1OCCOCCn1ccnc1	+
C=CCOc1ccc(C(O)=C2C(=O)C(=O)N(CCCN(C)C)C2c2ccc(F)cc2)cc1 (stereo unspecified)	i
NNC(=O)C(O)c1ccc(Cl)cc1 (stereo unspecified)	i
O=C(NC1CCN(Cc2ccccc2)CC1)c1ccc(Cl)cc1Cl	+
OC(COc1ccc(OCC(O)CN2CCCC2)cc1)CN1CCCC1 (stereo unspecified)	i
COc1ccc(C(=O)c2sc3nc(C)cc(C)c3c2N)cc1	i
CN1CCN(C2C3CC4CC(C3)CC2C4)CC1 (stereo unspecified)	+
CC(Oc1ccc(Cl)cc1Cl)C(=O)Nc1ccc(F)cc1F (stereo unspecified)	i
O=[N+]([O-])c1ccc(OCCCN2CCCC2)cc1	i
C1=CC2CC1CC2CN1CCN(C2CCC(c3ccccc3)CC2)CC1 (stereo unspecified)	+
C=CCc1cc(OC)ccc1OCCn1ccnc1	i
O=[N+]([O-])c1ccc(CN2CCOCC2)cc1	i
Cc1cccc(C(=O)Nc2sc(C)c(C)c2C(=O)O)c1	i
SMILES	Algae TAG accum
Cc1ccc(C(C)C)c(OCC(=O)Nc2ccc(NC(=O)C(C)C)cc2)c1	i
Cc1ccc(C(O)=C2C(=O)C(=O)N(c3nncs3)C2c2cccc([N+](=O)[O-])c2)cc1 (stereo unspecified)	i
O=C1CC(N2CCN(Cc3ccc4c(c3)OCO4)CC2)C(=O)N1CCc1ccccc1 (stereo unspecified)	+
CCOc1ccc(C(=O)Nc2sc3c(c2C(N)=O)CCCC3)cc1[N+](=O)[O-]	i
COc1ccccc1C(=O)N1CCN(C(=O)C(c2ccccc2)c2ccccc2)CC1	+
CC(CNC(=O)c1ccc(C(C)(C)C)cc1)CN(C)C (stereo unspecified)	+
O=C(Nc1ccc(Cl)cc1Cl)c1cccc(NC(=O)c2cccs2)c1	i
CCN1CCN(Cc2ccc(N(CC)CC)cc2)CC1	+
Brc1ccc2ncnc(N3CCOCC3)c2c1	i
COc1cccc(OCC(=O)Nc2ccc(Br)cc2C(=O)O)c1	i
Cc1ccc(OCC(O)CN(C)C2CCCCC2)cc1C (stereo unspecified)	+
O=C(Nc1ccccc1-c1ccccc1)c1ccccc1Cl	i
COc1cccc(N(C(C)=O)C2=C(NC3CCCCC3)C(=O)c3ccccc3C2=O)c1	i
Cc1cc(C)c(S(=O)(=O)N2CCN(C)CC2)cc1C	i
O=S(=O)(c1ccc(F)cc1)N1CCCN(S(=O)(=O)c2ccc(F)cc2)CC1	i
O=C(Nc1ccc(Cl)cc1Cl)c1ccccc1	i
CC1(C)Oc2ccc(NC(=O)Cc3ccc(F)cc3)cc2O1	i
CCOc1ccccc1OCCCOc1ccccc1C(C)=O	i
COc1ccccc1NC(=O)COc1c(C)cc(C)cc1Cl	i
NC(=O)c1cc(-c2ccccc2)sc1N	i
Fc1ccccc1CSC1=NCCN1	+
O=C1CCC(C(=O)NCc2ccc(Cl)cc2)N1 (stereo unspecified)	i
CC1CCCC(NC2CCN(Cc3ccccc3)CC2)C1 (stereo unspecified)	i
C1=CCC(CN2CCN(Cc3ccco3)CC2)CC1 (stereo unspecified)	i
Cc1ccc(S(=O)(=O)c2ccc(C)cc2)cc1	i
SMILES	Algae TAG accum
CC(C)Oc1ccc(C(=O)Nc2ccccc2C(N)=O)cc1	i
Cc1ccc(C(=O)Nc2cccc(I)c2)cc1C	i
Cc1cc(N2CCOCC2)nc(NCc2ccccc2)n1	i
Fc1ccccc1N1CCN(CC2CCCCC2)CC1	+
Cc1ccc(OCCCCN2CCCC2)c([N+](=O)[O-])c1	i
CCC1CCCCN1C(=O)c1cccc([N+](=O)[O-])c1C (stereo unspecified)	i
O=S(=O)(c1ccc(F)cc1)N1CCCC1	i
Cc1ccc(Cl)cc1NC(=O)C1CC=CCC1C(=O)O (stereo unspecified)	i
Cc1cc(C)cc(NS(=O)(=O)c2cccs2)c1	i
CCOc1ccccc1OCCCN1CCCC(C)C1 (stereo unspecified)	i
O=C(CSCc1ccc([N+](=O)[O-])cc1)NCc1ccco1	i
COc1cc(C(=O)Nc2sc(C)c(C)c2C(N)=O)cc(OC)c1OC	i
CCCn1cnc2scc(-c3cccc([N+](=O)[O-])c3)c2c1=O	i
COc1cccc(C(=O)Nc2ccc3oc(-c4ccc(F)cc4)nc3c2)c1	i
